Sampled rows, rich in hits. Any-hit rate of the full collection: about 3.1%.
PLK1 PBD block = qHTS for Inhibitors of PLK1-PDB (polo-like kinase 1 - polo-box domain): Primary Screen. Serine/threonine-protein kinase PLK1 (Homo sapiens), P53350. Plk1 PBD binding of FITC phosphopeptide, fluorescence polarization. Potency, µM, actives largely listed as inhibitors. 2.8% of 360,000 active. AID 720504, 2013; further: series mostly up to about 57 µM; nearly all actives have a fitted effect of over 65% in size
KAT2A inh = qHTS Assay for Inhibitors of GCN5L2 | GCN5L2 HAT assay, ThioGlo1 CoA-SH fluorescence | Potency, µM (titrated, usually from 58.9 µM), usual class: inhibitors | 0.21% of 390,000 active | AID 504327, 2011
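Titration-based screen in which CoA formation is detected via maleimide probe ThioGlo1 (50uM) turning fluorescent on thiol reaction; substrates H3(1-25) 75uM and acetyl-CoA 70uM, GCN5L2 20nM, 20 min incubation at room temperature.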
PI4K2A block = qHTS for small molecular inhibitors of PI4K2A; Phosphatidylinositol 4-kinase type 2-alpha (Homo sapiens), Q9BTU6; purified PI4K2A, ADP-Glo luminescence, 1 h; hits give low values; activity change, negative = inhibition, % at 76.9 µM; 0.13% of 420,000 active; AID 1346378, 2018; in the data active means activity change below about -50%; inconclusive means mostly about -30% to -49%
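In this quantitative HTS, ADP production by PI4K2A was quantified luminescently after 1 h at ambient temperature; 100 microM adenosine served as plate-quality control.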
GLS inh = qHTS for Inhibitors of Glutaminase (GLS); Glutaminase kidney isoform, mitochondrial (Homo sapiens), O94925; GLS enzymatic activity, qHTS titration; Potency, µM (highest dose often 45.5 µM), actives largely listed as inhibitors; 0.21% of 410,000 active; AID 624170, 2012
Target sequence (O94925 whole entry, looked up, canonical isoform): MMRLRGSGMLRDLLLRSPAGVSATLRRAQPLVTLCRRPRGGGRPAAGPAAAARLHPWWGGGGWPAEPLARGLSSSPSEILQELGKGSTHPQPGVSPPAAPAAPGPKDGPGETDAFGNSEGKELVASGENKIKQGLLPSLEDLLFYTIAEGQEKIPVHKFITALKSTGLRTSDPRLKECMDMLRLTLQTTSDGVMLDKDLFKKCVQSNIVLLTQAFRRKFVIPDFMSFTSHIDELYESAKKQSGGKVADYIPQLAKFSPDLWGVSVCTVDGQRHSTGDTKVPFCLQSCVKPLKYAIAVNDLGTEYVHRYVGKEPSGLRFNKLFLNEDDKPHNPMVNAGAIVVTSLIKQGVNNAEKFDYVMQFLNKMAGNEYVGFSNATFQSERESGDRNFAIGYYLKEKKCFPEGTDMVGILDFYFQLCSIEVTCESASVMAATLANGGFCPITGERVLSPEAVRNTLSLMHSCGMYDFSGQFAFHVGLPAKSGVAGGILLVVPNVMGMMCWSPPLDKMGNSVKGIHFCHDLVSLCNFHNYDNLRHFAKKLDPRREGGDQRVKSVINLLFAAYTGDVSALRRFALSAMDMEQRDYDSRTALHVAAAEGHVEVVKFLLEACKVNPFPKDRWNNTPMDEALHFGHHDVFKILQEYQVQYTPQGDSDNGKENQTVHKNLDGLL
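hKGA in 45 mM KH2PO4 (pH 8.2), 0.02% Tween-20 with compound, then 1mM L-Glutamine (stock as added) plus glutamate oxidase/HRP/Amplex red coupling mix. Fluorescence read initially and after 30 min at RT; signal change reflects glutamate formation.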
VDR inhibitor = Inhibitors of the vitamin D receptor (VDR): qHTS. 0.93% of 400,000 active. Potency, µM, hits mostly inhibitors. AID 504847, 2011. Vitamin D3 receptor (Homo sapiens), P11473. VDR-SRC2-3 peptide fluorescence polarization, 2 h
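VDR–SRC2-3 interaction, FP format. Cmpds 23 nl via pintool, brief spin, 2 h ambient incubation.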
A number is an active result; [ ] = another dose, or the depositor's remark. Unless noted, the call rests on the fitted dose curve; in most records, active means well fitted curve in the direction sought with a large enough effect; inconclusive means small, poorly fitted or top-dose-only effect, or another doubt; inactive means no such curve, though single readings can be large; an effect the other way counts as inactive or inconclusive.

`Cc1ccc(S(=O)(=O)N2CCCC2C(=O)OCC(=O)Nc2ccc3c(c2)OCO3)cc1` (stereo unspecified) gave PLK1 PBD block inactive, KAT2A inh inactive, PI4K2A block inactive, GLS inh inactive and VDR inhibitor inactive.
`COc1ccc(-c2cc(C(=O)Nc3cccc(O)c3)on2)cc1OC` gave KAT2A inh inactive, PI4K2A block inactive, GLS inh inactive and VDR inhibitor inactive.
For COc1ccccc1C(=O)NC(=O)COC(=O)c1nc(Cl)ccc1Cl the results were PLK1 PBD block inactive, KAT2A inh inactive, PI4K2A block inactive, GLS inh inactive and VDR inhibitor inactive.
For O=C(O)/C(=C\c1ccccc1OC(F)F)c1ccc(-c2ccccc2)cc1 the results were PLK1 PBD block inconclusive, KAT2A inh inactive, PI4K2A block inactive, GLS inh inactive and VDR inhibitor inactive.
Screening Cc1ccc(Nc2n[nH]c(=S)s2)cc1 returned PLK1 PBD block 24µM, PI4K2A block inactive and GLS inh inactive.
Screening Cn1nccc1/C=C(/C#N)S(=O)(=O)c1ccccc1 returned PLK1 PBD block 10.6µM, KAT2A inh inactive, PI4K2A block inactive, GLS inh inactive and VDR inhibitor inconclusive.
N=C1/C(=C\c2ccc(OC(=O)c3ccccc3)cc2)C(=O)N=C2SC(N3CCOCC3)=NN12 was read as PLK1 PBD block 24µM, KAT2A inh inconclusive, PI4K2A block inactive, GLS inh inactive and VDR inhibitor inactive.
Cc1ccccc1CNC(=O)c1cccc2c1C(=O)N(Cc1cccnc1)C2 was read as PI4K2A block inactive.
For CCOC(=O)c1cnc2ccc(C)cc2c1NCCc1ccc(OC)c(OC)c1 the results were KAT2A inh inactive, PI4K2A block inactive, GLS inh inactive and VDR inhibitor inactive.
For COc1ccc(OC)c(Nc2nc(=O)c3cccnc3s2)c1 the results were PLK1 PBD block 6.7µM, KAT2A inh inconclusive, PI4K2A block inactive, GLS inh inconclusive and VDR inhibitor 44.7µM.
For O=S(=O)(c1ccc(Br)cc1Cl)N1CCN(CCO)CC1 the results were PLK1 PBD block inactive, KAT2A inh inactive, PI4K2A block inactive, GLS inh inactive and VDR inhibitor inactive.
COc1ccc(CCNC(=O)C2CCN(C(=O)c3ccc(Br)cc3)CC2)cc1 was read as PLK1 PBD block 26.7µM, KAT2A inh inactive, PI4K2A block inactive, GLS inh inactive and VDR inhibitor inconclusive.
NS(=O)(=O)c1ccc(NC(=S)NCC2CCCO2)cc1 (stereo unspecified) was read as PLK1 PBD block 24µM, KAT2A inh inactive, PI4K2A block inactive, GLS inh inactive and VDR inhibitor inactive.
Screening CSc1cccc(NC(=O)COc2ccccc2)c1 returned PLK1 PBD block 2.99µM, KAT2A inh inactive, PI4K2A block inactive, GLS inh inconclusive and VDR inhibitor inactive.
`Nc1c(C(=O)N2CCOCC2)sc(=S)n1-c1ccccc1` gave PLK1 PBD block 11µM, KAT2A inh inactive, PI4K2A block inactive, GLS inh inactive and VDR inhibitor 50µM.
`CCOCCCn1c(=N)c(C(N)=S)cc2c(=O)n3cccc(C)c3nc21` gave PLK1 PBD block inconclusive, KAT2A inh inactive, PI4K2A block inactive, GLS inh inconclusive and VDR inhibitor 79µM.
NC(=O)c1ccccc1N/C=C/C(=O)c1ccc(Cl)cc1 was read as PLK1 PBD block inactive, KAT2A inh inactive[0.501 µM], PI4K2A block inactive, GLS inh inactive and VDR inhibitor inactive.
Screening CCOC(=O)c1sc(NC(=O)C2=COCCO2)c(C#N)c1C returned PLK1 PBD block 26.7µM, KAT2A inh inactive, PI4K2A block inactive, GLS inh inactive and VDR inhibitor inconclusive.
Screening OCc1ccccc1CNCc1ccccc1 returned PLK1 PBD block inactive, KAT2A inh inactive, PI4K2A block inactive, GLS inh inactive and VDR inhibitor inactive.
`NC(=O)COCCN1CCN(C(c2ccccc2)c2ccc(Cl)cc2)CC1` (stereo unspecified) gave PI4K2A block inactive.
For COC(=O)N/N=C/c1cccs1 the results were PLK1 PBD block inactive, KAT2A inh inactive, PI4K2A block inactive, GLS inh inactive and VDR inhibitor inactive.
O=C(O)c1ccccc1O[C@@H]1O[C@H](C(=O)O)[C@@H](O)[C@H](O)[C@H]1O was read as KAT2A inh inactive and VDR inhibitor inactive.
`Cc1ccccc1NC(=O)CSc1nc2c(oc3ccccc32)c(=O)n1Cc1ccco1` gave KAT2A inh inactive, PI4K2A block inactive, GLS inh inactive and VDR inhibitor inactive.
O=C(CSc1nccc(=O)[nH]1)N1CCN(c2ccccc2)CC1 was read as PLK1 PBD block 17µM, KAT2A inh inactive, PI4K2A block inactive, GLS inh inactive and VDR inhibitor inconclusive.
For CCOC(=O)c1c(-c2cccc([N+](=O)[O-])c2)csc1NC(=O)C1CC1 the results were PLK1 PBD block inactive, KAT2A inh inactive, PI4K2A block inactive, GLS inh inactive and VDR inhibitor inactive.
`CN(C)c1ccc(-c2cc(N(C)Cc3ccco3)ncn2)cc1` gave KAT2A inh inactive and VDR inhibitor inconclusive.
For Clc1ccccc1-c1ccc2ncnc(NCCN3CCOCC3)c2c1 the results were KAT2A inh inactive and VDR inhibitor inactive.
`COc1cc(C(=O)OCC(=O)Nc2c(C)n(C)n(-c3ccccc3)c2=O)c([N+](=O)[O-])cc1OC` gave PLK1 PBD block inactive, KAT2A inh inactive, PI4K2A block inactive, GLS inh inactive and VDR inhibitor inactive.
For CCOC(=O)CC[C@H]1CC[C@]2(CCCN(C(=O)C3CCCC3)C2)O1 the results were PI4K2A block inactive.
For CCOC(=O)c1oc2nc(C)c3c(c2c1N)CC(C)(C)OC3 the results were PLK1 PBD block 11.9µM, KAT2A inh inactive, PI4K2A block inactive, GLS inh inconclusive and VDR inhibitor inconclusive.
`O=C(c1ccc2c(c1)OCO2)[C@@H]1[C@@H]2C(=O)N(C3CCCCC3)C(=O)[C@@H]2C2c3ccccc3C=CN21` (stereo partly specified) gave PLK1 PBD block inactive, KAT2A inh inactive, PI4K2A block inactive, GLS inh inactive and VDR inhibitor inactive.
Screening CCCC(c1c(C)n(C)n(-c2ccccc2)c1=O)c1c(C)n(C)n(-c2ccccc2)c1=O returned PLK1 PBD block 2.38µM, KAT2A inh inactive, PI4K2A block inactive, GLS inh inconclusive and VDR inhibitor inactive.
`O=C(C1CCCCC1)N1CC(=O)N2CCCc3ccccc3C2C1` (stereo unspecified) gave PI4K2A block inactive.
O=C1C=CC(=O)c2c(O)c(N3CCN(CCOCCO)CC3)c(Br)c(O)c21 was read as PLK1 PBD block inconclusive, PI4K2A block -59.7, GLS inh inactive and VDR inhibitor inconclusive.
